High-throughput results (PubChem)
Pol iota inh: blocks human DNA polymerase iota activity. Q9UNA4. Pol iota fluorescent replication assay, 10 min. Potency, µM (series often up to 115 µM), actives largely listed as inhibitors. 390,000 tested, 1% active. AID 588590
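Fluorescent replication assay read twice, at 0 min and 10 min after adding 50 nM (final) substrate. Enzyme (10 nM) and compounds were first incubated 15 min at room temperature; enzyme-free buffer wells were negative controls.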
PI5P4Ka inh: inhibitors of human PI5P4K alpha; PI5P4Kalpha enzyme, ADP-Glo luminescence, 60 min; active compounds read low; P48426; max response, %; 330,000 tested, 1.2% active; active = max response of -50% or lower; inconclusive = between -30% and -50%; inactive = -30% or higher; also: value at the top dose of about 77 µM
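Luminescence from ADP-Glo served as readout of PI5P4Kalpha activity in a qHTS format. Reaction: enzyme, substrate, compound, ATP at 5 microM final, 60 min at RT.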
POLH inh: blocks human DNA polymerase eta activity; Q9Y253; recombinant Pol eta, fluorescent DNA replication assay; Potency, µM (top dose mostly 114 µM), usual class: inhibitors; 390,000 tested, 1.2% active
Target sequence (Q9Y253 whole entry, looked up): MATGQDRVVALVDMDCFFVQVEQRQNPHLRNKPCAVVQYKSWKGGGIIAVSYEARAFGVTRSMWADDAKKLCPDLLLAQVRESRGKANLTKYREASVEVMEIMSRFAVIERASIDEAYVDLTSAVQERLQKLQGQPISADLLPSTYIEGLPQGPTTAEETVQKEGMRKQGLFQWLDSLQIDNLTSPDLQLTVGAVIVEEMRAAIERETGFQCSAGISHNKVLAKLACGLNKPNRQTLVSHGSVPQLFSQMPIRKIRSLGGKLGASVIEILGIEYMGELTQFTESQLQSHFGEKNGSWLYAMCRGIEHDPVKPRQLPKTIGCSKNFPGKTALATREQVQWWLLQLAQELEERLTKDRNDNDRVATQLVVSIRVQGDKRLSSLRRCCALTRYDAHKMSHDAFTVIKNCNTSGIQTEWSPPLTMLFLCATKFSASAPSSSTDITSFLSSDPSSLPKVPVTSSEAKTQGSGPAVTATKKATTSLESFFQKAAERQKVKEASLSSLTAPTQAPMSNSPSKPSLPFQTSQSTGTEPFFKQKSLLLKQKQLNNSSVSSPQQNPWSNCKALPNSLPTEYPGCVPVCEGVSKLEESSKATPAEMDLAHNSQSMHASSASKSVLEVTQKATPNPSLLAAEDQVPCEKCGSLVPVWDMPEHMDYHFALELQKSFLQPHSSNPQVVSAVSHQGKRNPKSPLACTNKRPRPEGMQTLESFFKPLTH
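Fluorescent replication assay: 50 nM final substrate added after a 15 min room-temperature compound preincubation with 10 nM enzyme. Signal taken at 0 min and again at 10 min.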
WRN helicase inh: inhibitors of human WRN helicase. Q14191. WRN helicase unwinding, fluorescent forked duplex, kinetic. Potency, µM (highest dose often 114 µM), actives largely listed as inhibitors. 360,000 tested, 0.46% active. AID 651768; also: nearly all actives have a fitted effect of over 55% in size
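Fluorescence dequenching readout, ex 525 nm/em 598 nm, kinetic mode: forked duplex DNA (100 nM final) with adjacent fluorophore and quencher unwound by WRN (20 nM final) with 2 mM ATP. Compound preincubation 15 min, room temperature.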
POLB inh: blocks human DNA polymerase beta activity | P06746 | Pol beta primer extension/strand displacement, fluorescence kinetic | Potency, µM (titrated, usually from 114 µM), usual class: inhibitors | 340,000 tested, 1.3% active
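Preincubation: enzyme (10 nM) with compound, 15 min, RT. Reaction: substrate added to 50 nM final. Reads: 0 and 10 min. Analysis: normalized, Hill fit.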
POLK inh: DNA polymerase kappa (human) inhibition | Q9UBT6 | purified Pol kappa, fluorescent DNA synthesis assay, 10 min | Potency, µM (highest dose often 107 µM), hits mostly inhibitors | 400,000 tested, 0.53% active
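Here, compound and 10 nM enzyme are combined for 15 min at room temperature; adding 50 nM substrate (final) starts DNA synthesis, tracked by fluorescence at 0 and 10 min against buffer-only wells.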
Of the large screens only hits and unclear results are named; the others gave an inactive call. A selection: hits, their analogues and other compounds. The true share with any hit is near 2.8%. Unless noted, calls follow the shape of the dose curve; as a rule, active = well fitted curve in the direction sought with a large enough effect; inconclusive = small, poorly fitted or top-dose-only effect, or another doubt; inactive = no such curve, though single readings can be large; an effect the other way counts as inactive or inconclusive.

O=C(Nc1nc(-c2ccncc2)cs1)c1ccco1	Pol iota inh inconclusive, POLH inh inconclusive, POLB inh 40µM
COc1cc2c(C(=O)N3CCN(c4cccc(C(F)(F)F)c4)CC3)cn(CC(C)C)c(=O)c2cc1OC	Pol iota inh 89µM (no result: PI5P4Ka inh, WRN helicase inh)
CCn1c(NN)nc2sc3c(c2c1=O)CCC3	PI5P4Ka inh -58.7, POLH inh inconclusive
Cc1c(CCC(=O)N2CCC(C(=O)O)CC2)c(=O)oc2cc3oc4c(c3cc12)CCCC4	POLB inh 35.5µM
CN1/C(=C/C=C(C#N)C#N)C=Cc2ccccc21	Pol iota inh 79.4µM
N#Cc1ccsc1NC(=O)CSc1nnc(NC2CC2)s1	none (no result: Pol iota inh, POLB inh, POLK inh)
Cc1ccc(N=C2NC(=O)/C(=C/c3cccn3C)S2)cc1C	none
CC(/C=C/C=C(\C)C(=O)O[C@@H]1O[C@H](CO[C@@H]2O[C@H](CO)[C@@H](O)[C@H](O)[C@H]2O)[C@@H](O)[C@H](O)[C@H]1O)=C\C=C\C=C(C)\C=C\C=C(/C)C(=O)O[C@@H]1O[C@H](CO[C@@H]2O[C@H](CO)[C@@H](O)[C@H](O)[C@H]2O)[C@@H](O)[C@H](O)[C@H]1O	POLK inh 21µM (no result: Pol iota inh, PI5P4Ka inh, POLH inh, WRN helicase inh, POLB inh)
COC(=O)/C=C/C(=O)Nc1ccc(O)c(Cl)c1	PI5P4Ka inh -58.9, POLH inh inconclusive
Cc1cc(NC(=O)/C(C#N)=C/c2ccc(-c3cccc(C(F)(F)F)c3)o2)n(-c2ccccc2)n1	none
O=C(CSCc1c(F)cccc1Cl)NCc1ccco1	WRN helicase inh inconclusive (no result: PI5P4Ka inh)
O=S(=O)(c1ccc(Cl)cc1)c1nnn2c1nc(NC1CCCCC1)c1sccc12	POLB inh 32µM (no result: PI5P4Ka inh, WRN helicase inh)
Cc1c(Cl)c(=O)oc2cc(OCC(=O)N3CCCC(C)C3)ccc12 (stereo unspecified)	none (no result: POLB inh)
CCN1C(=O)S/C(=C/c2c(OCc3ccc(C(=O)O)cc3)ccc3ccccc23)C1=O	POLB inh 50µM
CCOc1cc(/C=C2\SC(=S)N(N3CCOCC3)C2=O)ccc1O	none
CC1=C(C(=O)N2CCCCCC2)CC(CC(=O)NCCc2ccccn2)C(=O)N1CCCN1CCCC1=O (stereo unspecified)	none (no result: Pol iota inh, POLH inh, POLB inh, POLK inh)
O=C1/C(=C/c2cccc([N+](=O)[O-])c2)Oc2cc(O)ccc21	PI5P4Ka inh inconclusive
O=[N+]([O-])c1cc(/C=N\Nc2nccs2)ccc1O	POLB inh 4µM (no result: Pol iota inh, PI5P4Ka inh, POLH inh, WRN helicase inh, POLK inh)
Cn1nnnc1Sc1ncnc2scc(-c3ccccc3)c12	Pol iota inh inconclusive, PI5P4Ka inh -52, POLH inh inconclusive, POLB inh 28µM
O=[N+]([O-])c1ccc(Oc2ccc(S(=O)(=O)Nc3ccccc3)cc2)cc1	none
O=C(CSc1nc(-c2ccccc2)no1)N1CCN(c2ccccc2F)CC1	Pol iota inh 89µM (no result: PI5P4Ka inh, WRN helicase inh)
OC[C@H]1O[C@@H](OC[C@H]2O[C@@H](O)[C@H](O)[C@@H](O)[C@@H]2O)[C@H](O)[C@@H](O)[C@@H]1O	none (no result: Pol iota inh, PI5P4Ka inh, POLH inh, WRN helicase inh, POLB inh)
Cc1cc(C)c2c(c1)C1C=CCC1C(C(=O)O)N2 (stereo unspecified)	Pol iota inh inconclusive, POLK inh 28µM (no result: PI5P4Ka inh, POLH inh, WRN helicase inh, POLB inh)
Cc1cc(C(=O)CSc2nnnn2C)c(C)n1Cc1ccco1	Pol iota inh 79µM, POLB inh inconclusive
COc1ccccc1NCCC(=O)O	none
CCCN1C(C(=O)c2ccccc2)=C(OC(=O)c2ccc(C)cc2)c2ccccc2S1(=O)=O	none (no result: PI5P4Ka inh, WRN helicase inh)
COc1ccccc1NC(=O)Cn1c(=O)n(CC(=O)NCc2ccccc2Cl)c(=O)c2sccc21	none (no result: PI5P4Ka inh, POLH inh, WRN helicase inh)
O=c1c2c([N+](=O)[O-])cc([N+](=O)[O-])cc2sn1Cc1ccccc1	PI5P4Ka inh -80.2, WRN helicase inh 20µM
OCCCCCN=c1cc(-c2ccccc2)oc2ccc(Cl)cc12	POLB inh 35.5µM
O=C(O)c1c2c(nc3ccc(S(=O)(=O)N4CCC(C(=O)NCc5ccccc5)CC4)cc13)CCCC2	none (no result: Pol iota inh, POLB inh, POLK inh)
CC(=O)c1cccc(NC(=O)Nc2sc3nc4n(c(=O)c3c2C)CCC(C)CC4)c1 (stereo unspecified)	none (no result: PI5P4Ka inh, WRN helicase inh)
COc1ccc2cc(OCC(=O)NNC(=O)Nc3ccc(OC)c(OC)c3)ccc2c1	Pol iota inh 20µM, POLH inh inconclusive, POLB inh 50.1µM
COc1ccc(NC(=O)Cn2nnc(C(=O)NCCc3ccccc3)c2N)c(OC)c1	Pol iota inh inconclusive, POLH inh 35.5µM
COc1ccc(C2C(C(=O)O)c3ccccc3C(=O)N2Cc2ccco2)cc1 (stereo unspecified)	none
O=[N+]([O-])c1cc([N+](=O)[O-])c2nonc2c1Nc1ccc(O)cc1	Pol iota inh 2.51µM, PI5P4Ka inh inconclusive
O=C(Nc1ccccc1F)Nc1cccc2ccc(O)cc12	PI5P4Ka inh inconclusive
CCOc1ccc(N=Nc2c(=O)[nH]n3c(=O)c4c([nH]c23)CCCC4)cc1	PI5P4Ka inh inconclusive, POLB inh 50µM
Cn1cnnc1Sc1ccc(/C=C/C(=O)c2ccc(O)cc2)cc1[N+](=O)[O-]	Pol iota inh inconclusive, POLH inh 50µM
CC1(C)OC2C(CO)OC(n3cnc4c(=S)nc(N)[nH]c43)C2O1 (stereo unspecified)	none (no result: Pol iota inh, POLH inh, POLB inh, POLK inh)
O=C(Nc1ccc(NC(=S)NC(=O)c2cccs2)cc1)c1ccco1	Pol iota inh 35µM, POLH inh 79µM, WRN helicase inh inconclusive, POLB inh inconclusive, POLK inh inconclusive
Cc1ccc(S(=O)(=O)Nc2ccc3cc([N+](=O)[O-])ccc3c2[N+](=O)[O-])cc1	Pol iota inh inconclusive, POLH inh 79µM (no result: POLB inh)
CN(C)S(=O)(=O)c1cccc(NC(=O)CSc2nnnn2-c2ccccc2)c1	POLB inh inconclusive
O=C(Nc1nc(-c2ccc(Br)cc2)ns1)c1ccccc1F	none (no result: PI5P4Ka inh, WRN helicase inh)
Cc1[nH]c2ccccc2c1/C=N/NC(=O)c1ccc(N)cc1	POLB inh 20µM
CCOc1ccc(OCC)c(NS(=O)(=O)c2cc(-c3onc(C)c3C)ccc2OC)c1	none (no result: PI5P4Ka inh, WRN helicase inh)
Cc1ccc(C)c(N2CCN(C(c3ccc(F)cc3)c3nnc(-c4ccccc4)o3)CC2)c1 (stereo unspecified)	Pol iota inh 89.1µM, POLK inh inconclusive (no result: PI5P4Ka inh, WRN helicase inh)
Cc1cc2oc(C(=O)NCCc3ccc(S(N)(=O)=O)cc3)c(C)c2cc1C	Pol iota inh 25.1µM, POLB inh 5.62µM
